Percent Effect data for ten compounds are collected here from ChEMBL document CHEMBL3988442, “University of Dundee, Small-Polar-MMV Screening Library” (2021).

Set-up in all cases: scale not given: direction of the effect not stated beside the values
The target in experiment [1] is Protein translocase subunit SecA (Escherichia coli (strain K12)) (UniProt P10408). The experiment is described as follows: Assay to Identify E. coli SecA ATPase Inhibitors. The class given is functional. As to conditions: 30 µM.
Experiment [2] deals with T1, Ubiquitin-activating enzyme e1, putative (Leishmania donovani (strain BPK282A1)) (UniProt E9BSI1).
T1 sequence (whole entry): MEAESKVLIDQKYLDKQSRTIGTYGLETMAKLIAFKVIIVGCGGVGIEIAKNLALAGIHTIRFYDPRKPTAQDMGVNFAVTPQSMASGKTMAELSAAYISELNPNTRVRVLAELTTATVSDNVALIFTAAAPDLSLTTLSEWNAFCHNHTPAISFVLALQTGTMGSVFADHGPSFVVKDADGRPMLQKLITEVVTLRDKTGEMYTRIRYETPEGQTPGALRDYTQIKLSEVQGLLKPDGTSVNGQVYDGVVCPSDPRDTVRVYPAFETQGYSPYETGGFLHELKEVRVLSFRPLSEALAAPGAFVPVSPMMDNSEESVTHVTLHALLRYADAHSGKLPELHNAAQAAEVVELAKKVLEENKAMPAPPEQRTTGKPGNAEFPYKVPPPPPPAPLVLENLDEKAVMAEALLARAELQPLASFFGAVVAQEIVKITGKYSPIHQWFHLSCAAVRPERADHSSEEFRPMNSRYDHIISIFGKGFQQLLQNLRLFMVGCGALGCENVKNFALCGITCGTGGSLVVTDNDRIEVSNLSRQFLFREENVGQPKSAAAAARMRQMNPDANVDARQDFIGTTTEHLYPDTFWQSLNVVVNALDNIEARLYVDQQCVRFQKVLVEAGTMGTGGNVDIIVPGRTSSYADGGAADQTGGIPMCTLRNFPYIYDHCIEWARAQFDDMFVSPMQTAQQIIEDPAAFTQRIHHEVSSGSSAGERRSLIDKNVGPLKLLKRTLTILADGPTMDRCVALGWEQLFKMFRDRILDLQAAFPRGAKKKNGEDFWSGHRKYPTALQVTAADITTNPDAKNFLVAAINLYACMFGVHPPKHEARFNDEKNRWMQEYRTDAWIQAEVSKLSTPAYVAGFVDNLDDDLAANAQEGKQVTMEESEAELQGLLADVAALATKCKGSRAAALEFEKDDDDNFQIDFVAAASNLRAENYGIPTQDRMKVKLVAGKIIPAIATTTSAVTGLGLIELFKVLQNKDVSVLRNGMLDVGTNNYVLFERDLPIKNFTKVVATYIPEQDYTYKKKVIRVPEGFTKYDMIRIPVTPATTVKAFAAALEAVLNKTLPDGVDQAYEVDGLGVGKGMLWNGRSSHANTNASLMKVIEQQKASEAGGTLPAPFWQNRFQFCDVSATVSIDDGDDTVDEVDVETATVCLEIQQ
The experiment is described as follows: Leishmania donovani Ubiquitin Activating Enzyme (LdE1). The class given is functional. As to conditions: 30 µM.

Experiment [3] deals with AMP-activated protein kinase, AMPK (Homo sapiens) (UniProt P54646+O43741+P54619+Q9UGJ0+Q9Y478+Q13131+Q9UGI9). As to the kind of experiment: AMP-dependent Kinase enzyme assay. An in vitro enzyme assay that detects ADP turnover that is directly proportional to AMPK activity. This uses naive AMPK that is activated during the assay with MK-8722. The note with it: 30 µM. The class given is functional.

For experiment [4], the target named is Sialic acid-binding Ig-like lectin 9 (Homo sapiens) (UniProt Q9Y336). The experiment is described as follows: Hs-Siglec9 ALPHAscreen SOP 20170721. The note with it: 10 µM.
The subject of a further experiment is Trypanosoma cruzi. As to the kind of experiment: Trypanosoma cruzi phosphomannomutase and mannose-1-phosphate guanylyltransferase assay. As to conditions: 10 µM. The format is functional.
Experiment [5] has as its target T2, Arginase-2, mitochondrial (Homo sapiens) (UniProt P78540).
T2 sequence (whole entry): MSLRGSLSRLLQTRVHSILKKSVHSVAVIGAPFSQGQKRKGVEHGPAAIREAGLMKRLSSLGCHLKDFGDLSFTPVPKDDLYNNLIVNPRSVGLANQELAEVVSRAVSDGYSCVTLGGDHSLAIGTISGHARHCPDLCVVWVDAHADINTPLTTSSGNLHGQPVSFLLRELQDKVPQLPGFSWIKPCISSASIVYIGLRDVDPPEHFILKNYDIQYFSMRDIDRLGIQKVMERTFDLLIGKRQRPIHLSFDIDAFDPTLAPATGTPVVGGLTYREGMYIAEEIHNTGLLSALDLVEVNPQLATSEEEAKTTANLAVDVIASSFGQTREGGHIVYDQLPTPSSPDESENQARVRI
As to the kind of experiment: in vitro enzyme assay to detect the production of urea directly proportional to the activity of Arginase II. Also: in the data most compounds retested in dose-response had high values. The format is functional. The note with it: 33.3 µM.

The target of experiment [6] is T3, Proteasome subunit beta (Trypanosoma cruzi) (UniProt O96673).
T3 sequence (whole entry): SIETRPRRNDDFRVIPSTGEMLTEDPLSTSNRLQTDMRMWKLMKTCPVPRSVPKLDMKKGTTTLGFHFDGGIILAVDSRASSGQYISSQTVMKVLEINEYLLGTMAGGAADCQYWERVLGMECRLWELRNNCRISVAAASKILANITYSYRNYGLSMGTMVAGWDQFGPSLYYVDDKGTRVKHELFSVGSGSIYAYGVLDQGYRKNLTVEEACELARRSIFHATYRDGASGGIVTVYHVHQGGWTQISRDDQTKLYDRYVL
The experiment is described as follows: Trypanosoma cruzi proteasome chymotrypsin-like activity (TcProtChymo) assay. Also: in the data most compounds retested in dose-response had high values. The class given is functional. The note with it: 9.37 µM.

For the next experiment, the species on record is Homo sapiens. As to the kind of experiment: To identify inhibition of the IFN signalling (Jak-Stat) pathway via expression of an eGFP reporter gene under the control of an IFN-stimulated response element (ISRE) containing MxA promoter. The note with it: 30 µM. The format is functional. For orientation: In a reporter assay the amount or activity of a reporter protein is the signal.

Experiment [7] deals with T4, Tyrosyl-tRNA synthetase, putative (Trypanosoma cruzi (strain CL Brener)) (UniProt Q4DSP6).
T4 sequence (whole entry): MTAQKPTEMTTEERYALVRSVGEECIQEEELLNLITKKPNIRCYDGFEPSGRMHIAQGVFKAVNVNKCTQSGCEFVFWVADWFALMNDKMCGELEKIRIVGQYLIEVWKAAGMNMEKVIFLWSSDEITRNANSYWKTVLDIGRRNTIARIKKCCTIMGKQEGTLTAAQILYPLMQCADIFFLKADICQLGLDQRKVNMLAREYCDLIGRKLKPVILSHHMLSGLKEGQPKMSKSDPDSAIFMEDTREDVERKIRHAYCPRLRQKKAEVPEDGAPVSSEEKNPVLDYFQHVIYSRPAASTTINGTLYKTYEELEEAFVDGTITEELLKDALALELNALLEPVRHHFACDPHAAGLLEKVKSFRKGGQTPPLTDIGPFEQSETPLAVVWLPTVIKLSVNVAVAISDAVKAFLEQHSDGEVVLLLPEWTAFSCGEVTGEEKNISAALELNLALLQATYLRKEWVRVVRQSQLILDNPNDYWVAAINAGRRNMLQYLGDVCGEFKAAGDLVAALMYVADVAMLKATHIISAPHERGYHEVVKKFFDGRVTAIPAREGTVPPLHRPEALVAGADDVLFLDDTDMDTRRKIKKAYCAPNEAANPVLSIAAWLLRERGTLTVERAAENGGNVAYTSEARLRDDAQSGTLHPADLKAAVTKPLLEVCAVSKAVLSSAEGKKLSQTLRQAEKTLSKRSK
As to the kind of experiment: Trypanosoma cruzi tyrosyl tRNA synthetase (TcYRS) _High Tyrosine SOP. Also: in the data most compounds retested in dose-response had high values. The note with it: 30 µM. The class given is functional.

Experiment [8] deals with T4, Tyrosyl-tRNA synthetase, putative (Trypanosoma cruzi (strain CL Brener)). The experiment is described as follows: Trypanosoma cruzi tyrosyl tRNA synthetase (TcYRS) SOP. The class given is functional. As to conditions: 30 µM.
Experiment [9] has as its target Chromo domain-containing protein 1 (Saccharomyces cerevisiae (strain ATCC 204508 / S288c) (Baker's yeast)) (UniProt P32657). The experiment is described as follows: ScCHD-1 Enzyme Inhibition Assay. Also: in the data most compounds retested in dose-response had high values. The note with it: 30 µM. The format is functional.

Molecules are shown by their SMILES. For some assays here: Potency and affinity values are given separately.

Sialic acid-binding Ig-like lectin 9 (Homo sapiens), sequence (Q9Y336 whole entry): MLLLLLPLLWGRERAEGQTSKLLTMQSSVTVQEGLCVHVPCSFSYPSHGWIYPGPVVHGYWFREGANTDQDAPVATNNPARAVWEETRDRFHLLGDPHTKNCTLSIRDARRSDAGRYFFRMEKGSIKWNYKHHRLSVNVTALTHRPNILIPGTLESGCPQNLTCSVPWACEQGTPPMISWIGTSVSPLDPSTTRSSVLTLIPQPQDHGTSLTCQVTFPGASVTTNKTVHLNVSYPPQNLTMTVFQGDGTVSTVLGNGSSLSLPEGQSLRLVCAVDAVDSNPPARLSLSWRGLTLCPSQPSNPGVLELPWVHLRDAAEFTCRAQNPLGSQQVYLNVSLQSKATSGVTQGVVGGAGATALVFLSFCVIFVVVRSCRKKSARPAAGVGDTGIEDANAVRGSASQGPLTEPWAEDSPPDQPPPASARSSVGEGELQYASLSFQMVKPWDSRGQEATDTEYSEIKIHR
Chromo domain-containing protein 1 (Saccharomyces cerevisiae (strain ATCC 204508 / S288c) (Baker's yeast)), sequence (P32657 whole entry, the tested form may be a part): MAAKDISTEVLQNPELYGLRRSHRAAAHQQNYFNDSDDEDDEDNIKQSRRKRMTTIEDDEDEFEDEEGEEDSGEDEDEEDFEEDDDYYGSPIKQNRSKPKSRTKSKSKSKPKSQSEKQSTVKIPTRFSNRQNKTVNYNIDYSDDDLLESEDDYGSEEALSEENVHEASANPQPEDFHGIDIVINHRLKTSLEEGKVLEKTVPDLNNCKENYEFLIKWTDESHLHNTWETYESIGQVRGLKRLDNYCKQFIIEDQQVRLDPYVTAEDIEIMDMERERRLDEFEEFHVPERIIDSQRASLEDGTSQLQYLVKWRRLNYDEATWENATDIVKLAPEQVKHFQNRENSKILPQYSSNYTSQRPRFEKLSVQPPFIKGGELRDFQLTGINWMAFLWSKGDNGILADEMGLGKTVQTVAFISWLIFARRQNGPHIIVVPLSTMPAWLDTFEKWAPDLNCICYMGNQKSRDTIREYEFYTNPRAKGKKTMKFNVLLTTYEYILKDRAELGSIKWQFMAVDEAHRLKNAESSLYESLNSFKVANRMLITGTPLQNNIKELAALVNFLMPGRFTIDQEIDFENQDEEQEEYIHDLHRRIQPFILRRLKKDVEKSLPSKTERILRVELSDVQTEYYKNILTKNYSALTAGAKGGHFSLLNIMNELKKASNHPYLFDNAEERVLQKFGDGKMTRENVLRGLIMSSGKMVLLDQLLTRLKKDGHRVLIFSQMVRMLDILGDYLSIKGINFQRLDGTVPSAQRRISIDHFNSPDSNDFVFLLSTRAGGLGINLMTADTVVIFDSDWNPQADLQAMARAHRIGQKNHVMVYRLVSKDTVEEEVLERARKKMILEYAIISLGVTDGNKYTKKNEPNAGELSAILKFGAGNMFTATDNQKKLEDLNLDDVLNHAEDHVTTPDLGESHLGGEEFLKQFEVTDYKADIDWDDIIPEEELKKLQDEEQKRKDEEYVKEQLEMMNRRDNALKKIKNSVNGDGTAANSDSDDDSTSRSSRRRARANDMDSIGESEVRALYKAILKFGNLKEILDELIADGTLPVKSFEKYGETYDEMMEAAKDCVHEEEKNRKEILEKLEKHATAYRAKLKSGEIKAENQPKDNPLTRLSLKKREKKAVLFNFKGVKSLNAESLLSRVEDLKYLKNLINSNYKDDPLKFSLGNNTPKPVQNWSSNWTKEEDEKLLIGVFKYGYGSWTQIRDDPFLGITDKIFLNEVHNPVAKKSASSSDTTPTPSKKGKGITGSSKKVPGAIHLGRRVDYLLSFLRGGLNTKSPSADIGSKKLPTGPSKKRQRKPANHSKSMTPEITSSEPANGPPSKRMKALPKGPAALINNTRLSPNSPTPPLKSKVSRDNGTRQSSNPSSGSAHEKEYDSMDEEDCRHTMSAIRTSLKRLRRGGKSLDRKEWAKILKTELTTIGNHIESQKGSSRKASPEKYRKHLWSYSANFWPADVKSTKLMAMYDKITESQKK
Protein translocase subunit SecA (Escherichia coli (strain K12)), sequence (P10408 whole entry): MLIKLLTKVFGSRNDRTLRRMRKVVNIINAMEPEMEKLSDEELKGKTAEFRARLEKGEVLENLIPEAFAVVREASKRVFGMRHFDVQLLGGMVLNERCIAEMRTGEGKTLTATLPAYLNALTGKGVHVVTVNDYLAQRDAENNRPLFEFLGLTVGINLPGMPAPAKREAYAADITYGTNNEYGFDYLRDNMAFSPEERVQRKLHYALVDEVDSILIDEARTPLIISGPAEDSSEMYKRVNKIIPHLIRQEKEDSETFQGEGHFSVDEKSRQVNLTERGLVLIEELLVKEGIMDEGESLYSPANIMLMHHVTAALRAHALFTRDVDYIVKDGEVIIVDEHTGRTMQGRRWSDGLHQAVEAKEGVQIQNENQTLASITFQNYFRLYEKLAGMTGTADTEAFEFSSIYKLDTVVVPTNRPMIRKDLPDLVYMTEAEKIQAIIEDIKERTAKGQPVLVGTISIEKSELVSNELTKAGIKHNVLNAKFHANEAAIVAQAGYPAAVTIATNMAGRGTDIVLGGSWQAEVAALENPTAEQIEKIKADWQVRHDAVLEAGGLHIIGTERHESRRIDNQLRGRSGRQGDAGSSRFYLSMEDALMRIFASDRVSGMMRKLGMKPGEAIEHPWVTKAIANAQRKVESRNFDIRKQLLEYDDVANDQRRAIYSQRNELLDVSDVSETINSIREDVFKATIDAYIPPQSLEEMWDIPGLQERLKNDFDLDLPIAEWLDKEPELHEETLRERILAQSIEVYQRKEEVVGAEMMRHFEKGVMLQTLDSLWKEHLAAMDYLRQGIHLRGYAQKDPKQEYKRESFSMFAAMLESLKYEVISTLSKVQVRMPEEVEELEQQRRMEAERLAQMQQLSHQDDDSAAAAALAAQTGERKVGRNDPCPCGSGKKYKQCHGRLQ

Take `Cc1ccc(CNC2CCN(CCc3ccncc3)CC2)s1`: the Percent Effect in experiment [1] was -6.73%; in [2], -5.41%; in [3], -1.83%; in experiment [4] it was 2.51%; in the experiment with Trypanosoma cruzi it was -1.76%; in [5] it was 5.42%. Also, the Percent Effect in [6] was 7.86%; in the experiment listed under Homo sapiens, 1.37%; in experiment [7], 7.92%; in experiment [8], 8.54%; in experiment [9], -4.89%.
`CCOc1cc(C(=O)N2CCCC(c3noc(C)n3)C2)ccn1` (stereo not given): the Percent Effect in experiment [1] was -5.03%; in [2], 10.5%; in [3], -4.05%; in experiment [4] it was 13.6%; in the experiment with Trypanosoma cruzi it was -2.15%; in experiment [5], -1.08%. The Percent Effect in experiment [6] was 2.12%; in the experiment filed under Homo sapiens, -18.5%; in [7], 5.42%; in [8], 11.1%; in experiment [9], -2.64%.
With `CCOc1ccc(Cl)c(C(=O)N2CCN(CCO)CC2)n1`, the Percent Effect is -5.67% in experiment [1]; 10.4% in experiment [2]; -0.195% in experiment [3]; 9% in [4]; -3% in the experiment with Trypanosoma cruzi; 0.356% in experiment [5]. In addition, the Percent Effect in [6] was 4.05%; in the experiment filed under Homo sapiens, 5.42%; in [7], 4.85%; in experiment [8], 9.76%; in [9], -4.45%.
For the compound `Cc1cc(CN2CCCC2c2noc(C3CC3)n2)c2ccccc2n1` (stereo not given), the Percent Effect in experiment [1] is 1.53%; in experiment [2], -16.2%; in [3] it was -1.25%; in experiment [4], 5.64%; with Trypanosoma cruzi, -1.39%; in [5] it was 9.8%. For the same compound, the Percent Effect was -4.49% in experiment [6]; 94.8% in the experiment filed under Homo sapiens; 11.9% in experiment [7]; 3.66% in experiment [8]; 12.8% in experiment [9].
Turning to `COc1ccc(NC(C)C(=O)N2CCN(c3ncccn3)CC2)cn1` (stereo not given), the Percent Effect is -5.21% in experiment [1]; 8.22% in experiment [2]; -137% in experiment [3]; -2.83% in experiment [4]; 3.13% with Trypanosoma cruzi; 8.18% in [5]. The Percent Effect in experiment [6] was 0.71%; in the experiment filed under Homo sapiens it was -4.13%; in [7] it was 3.23%; in experiment [8], 7.5%; in experiment [9] it was -3.06%.
In the case of `O=C(NCC1CCOC1)c1cc(-c2cccc(Cl)c2)on1` (stereo not given), the Percent Effect is -3.92% in experiment [1]; 18.2% in [2]; 1.45% in experiment [3]; 3.45% in experiment [4]; 0% in the experiment with Trypanosoma cruzi; 4.27% in experiment [5]. The Percent Effect is 16.7% in experiment [6]; 14.6% in the experiment listed under Homo sapiens; 5.83% in experiment [7]; 14.6% in experiment [8]; -5.69% in experiment [9].
Take `Cc1cc2cc(C(=O)N[C@@H]3CC[C@@H](N4CCOCC4)[C@@H]3O)ccc2o1`: the Percent Effect in experiment [1] was 1.28%; in experiment [2], 17.6%; in experiment [3], 5.33%; in [4] it was -5.41%; with Trypanosoma cruzi, 2.57%; in [5] it was -0.232%. For the same compound, the Percent Effect in experiment [6] is 13.4%; in the experiment filed under Homo sapiens it was 29.4%; in [7], 5.38%; in experiment [8], 3.9%; in [9], -10.2%.
Turning to `CCOCc1cccc(S(=O)(=O)N2CCSCC2)c1`, the Percent Effect in experiment [1] is -3.9%; in [2], 1.33%; in experiment [3], 4.84%; in experiment [4], 4.89%; in the experiment with Trypanosoma cruzi, -6.09%; in [5], 0.88%. Also, the Percent Effect in experiment [6] was 7.58%; in the experiment listed under Homo sapiens, 5.82%; in experiment [7], 4.23%; in [8], -2.56%; in experiment [9] it was -3.83%.
As to `Cc1nn(C)c(N2CCOCC2)c1CNC(c1cccs1)C(C)C` (stereo not given), the Percent Effect in [1] was -2.38%; in [2], 21.1%; in experiment [3], -9.37%; in [4], -0.827%; in the experiment with Trypanosoma cruzi it was 1.59%; in experiment [5] it was 1.8%. For the same compound, the Percent Effect in experiment [6] was 12.6%; in the experiment filed under Homo sapiens it was -16.1%; in [7], 10.3%; in experiment [8], 28.4%; in experiment [9], -6.09%.
For the compound `COc1ncccc1CNC(=O)NC1CCOc2ccccc21` (stereo not given), the Percent Effect was -3.57% in experiment [1]; 5.41% in experiment [2]; -0.164% in experiment [3]; 13.2% in experiment [4]; 5.48% with Trypanosoma cruzi; 0.185% in [5]. Besides, the Percent Effect in experiment [6] was -4.85%; in the experiment listed under Homo sapiens, 10.6%; in [7], 0%; in experiment [8] it was 13.4%; in experiment [9], -3.69%.
